# M1 ag: M1 muscarinic receptor agonism. 64,000 compounds, 3% hits. CHO-M1 cells, Fluo-4 calcium fluorescence, agonist mode; stronger effect = higher value. AID 626. B-score at 10 µM;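 active = fluorescence rise, raw or as B-score row- and column-corrected plate score, outside the 99.7% band of its plate's samples, either direction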
# Cav32 inh: human Cav3.2 channel inhibition, primary screen. Cav3.2-expressing cells, Fluo-4 calcium fluorescence FDSS; stronger effect = lower value. 100,000 compounds, 4% hits. B-score at 10 µM;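 active = single-dose well whose peak fluorescence ratio is a statistical outlier from its plate by either plate-standardised score or position-corrected B-score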
# M1 antagonist: antagonists of rat M1 muscarinic receptor; P08482; CHO-M1 cells, Fluo-4 calcium, ACh EC80 antagonist mode; stronger effect = lower value; B-score at 10 µM; 64,000 compounds, 3.4% hits; AID 628;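 active = calcium fluorescence response, raw or row-and-column corrected B-score, differing from the plate sample mean either way at a set confidence level, mostly lower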
# Pyk2 oligo antag: Pyk2 (human) oligomerization antagonism | Q14289 | z-score (the deposit names both 25 µM and 10 µM) | AID 1347419 | Q293 cells, Pyk2 FERM NanoBiT luminescence; stronger effect = lower value | 99,000 compounds, 0.83% hits;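 active = Z-score of -3 or lower, scaled per plate to the spread of control and sample wells; inactive = z-score above -3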;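 note: negative z-score means lost luminescence so less FERM oligomerization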
# M1 antag conf: confirmation of rat M1 muscarinic receptor antagonists | shares compounds with M1 antagonist | CHO-M1 cells, Fluo-4 calcium, ACh EC80 antagonism; stronger effect = lower value | calcium response (max-min fluorescence) at 10 µM | 1,700 compounds, 43% hits | AID 677;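 active = calcium response below the same-plate mean of wells given acetylcholine alone at its 80%-effect dose, minus 3 SD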
# mGluR4 antag: acts on human mGluR4 in M1 antagonist selectivity test | shares compounds with M1 antagonist | CHO-mGluR4 calcium flux, Fluo-4 fluorescence, glutamate EC80; stronger effect = lower value | fluorescence response (max-min) at 10 µM | 1,700 compounds, 0.9% hits | AID 678;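 active = fluorescence response below the plate's average for near-maximal glutamate wells, less 3 SD of those wells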;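 note: raw unnormalized fluorescence span taken in the window right after glutamate addition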
# A number is an active result; n = inactive; x = not tested or not shown. Rows were chosen to be rich in hits. Some 7.1% of all compounds tested hit in one or more screens of this group.
SMILES,M1 ag,Cav32 inh,M1 antagonist,Pyk2 oligo antag,M1 antag conf,mGluR4 antag
O=C1Nc2cc(Cl)c(Cl)cc2N(O)N1c1ccccc1,x,n,x,n,x,x
Cc1oc(-c2cccc(Cl)c2)nc1CN1CCCC(C(=O)NCc2ccco2)C1 (centres undefined),n,n,n,n,x,x
Cc1c(Br)c([N+](=O)[O-])nn1C(C)C(=O)N1CCCc2ccccc21 (centres undefined),x,n,x,n,x,x
O=C(Nc1cccc(S(=O)(=O)C(F)F)c1)c1ccc(Cl)c(S(=O)(=O)N2CCOCC2)c1,n,n,-2.2,-3,n,104
CCCNC(=O)N1C2=NC(C(=O)OC)=C(C(=O)OC)[C@@H]3N(Cc4ccccc4)c4ccccc4[C@]23C[C@H]1CO,x,n,x,x,x,x
O=C(COc1ccccc1)N(CCc1ccccc1)c1nc(-c2ccc(F)cc2)cs1,x,x,x,n,x,x
O=C(C1CC1)N1CCN(C(c2ccccc2)c2ccccc2)CC1,x,n,x,n,x,x
Cn1c(CCN2CCCCC2)nc2cc(NC(=O)Nc3ccccc3)ccc21,n,n,-4.4,n,194,n
CCCc1nc2oc3c(NCCN(C)C)ncnc3c2c2c1CCCC2,n,n,-6.4,n,n,n
COc1cc2c(C#N)c(N3CCN(C)CC3)nc(N)c2c(N)n1,x,n,x,n,x,x
CCN(CC)CCNC(=O)c1cc2c(-c3ccc(Cl)cc3)nn(C)c2s1,n,n,-2.88,x,n,n
c1ccc(CCN2CN(CCCN3CCOCC3)c3nc4ccccc4n3C2)cc1,n,n,-1.9,n,n,n
Cn1c2ccccc2c2cnn(CC(=O)N3CCN(c4ncccn4)CC3)c(=O)c21,n,x,n,x,x,x
CC(=O)c1ccc(OCC(O)CN2C(C)CCCC2C)cc1 (centres undefined),n,n,-2,x,n,n
CCOc1ccccc1NC1c2ccccc2C(=O)N1Cc1ccco1 (centres undefined),n,n,-0.863,x,n,n
COC(=O)c1ccc(OCC(O)CN2CCC(C)CC2)cc1 (centres undefined),n,n,-3.5,x,n,n
COc1ccccc1/C=C/C(=O)c1c2c(c(C)[nH]c1=O)CCCC2,x,n,x,n,x,x
CCC(c1ccccc1)c1nc(-c2ccccn2)no1 (centres undefined),n,n,-6,n,n,n
COc1ccc(CC(=O)N2CCN(c3ccccn3)CC2)cc1OC,n,n,n,n,x,x
CC(=O)c1c(C)[nH]c(C(=O)CSc2nc3ccccc3c(=O)n2CCCN2CCOCC2)c1C,n,n,n,n,x,x
CCCCC(=NCCO)C1=C(O)C(C(=O)OC)C(C)(C)CC1=O (centres undefined),n,n,-3.5,n,n,n
Cc1ccc(S(=O)(=O)NC(CC(=O)N2CCc3ccccc32)c2ccco2)cc1 (centres undefined),n,x,-4.4,n,n,n
O=C(CCCCn1c(=O)[nH]c2ccccc2c1=O)NCCC1=CCCCC1,n,n,n,n,x,x
O=C(NCCCN1CCN(c2cccc(Cl)c2)CC1)C1CCC(=O)N1Cc1ccccc1Cl (centres undefined),n,x,-2,n,n,n
O=C(CCCN1CCC(c2ccccc2)C1)c1ccc2c(c1)OCCO2 (centres undefined),n,n,-8.75,n,251,n
SMILES,M1 ag,Cav32 inh,M1 antagonist,Pyk2 oligo antag,M1 antag conf,mGluR4 antag
COc1ccc(CN2CCN(c3ccccn3)CC2)cc1OCc1ccccc1,n,n,-2.7,n,573,n
CC(C)CC(c1nnnn1C(C)(C)C)N1CCN(C2CCCC2)CC1 (centres undefined),n,n,-4.4,n,n,n
O=C(NC1=NCCS1)c1cccc(S(=O)(=O)N2CCCCC2)c1,n,x,n,x,x,x
CCc1ccccc1NC(=O)CSc1nnc(-c2ccco2)n1N,n,n,n,n,x,x
COc1ccc(CCNC(=O)C2CC3Cn4c(nc5ccccc54)C3N2c2ccccc2)cc1 (centres undefined),x,n,x,x,x,x
COc1cc(NC(=O)c2cccs2)c(OC)cc1NC(=O)c1ccco1,n,x,n,x,x,x
O=C(Cc1ccc(Cl)cc1)Nc1ccccc1CO,n,n,-2.54,n,n,n
Cc1ccc(OCc2nnc(SCC(=O)c3cccs3)n2-c2ccccc2)cc1C,x,n,x,n,x,x
COc1ccc(CNC(=O)C(C#N)c2nc3ccccc3nc2N2CCN(C)CC2)cc1 (centres undefined),n,n,n,n,x,x
Cc1c(C(=O)Nc2ccc(F)cc2)oc2ccc(S(=O)(=O)N3CCCC3)cc12,n,x,n,x,x,x
Cc1cc(OC(C)C)nc(NCc2ccccc2)n1,x,n,x,n,x,x
COc1ccc(CNC(=O)CSc2nnnn2-c2ccccc2)cc1,n,n,-4.8,n,n,n
COc1cc(NC(=O)c2c(F)c(F)c(F)c(F)c2F)c(OC)cc1Cl,n,n,-2.93,n,n,148
Cc1onc(-c2c(F)cccc2Cl)c1C(=O)N1CCc2ccccc2C1,n,n,-3.2,n,n,n

# Screens: PubChem BioAssay, several laboratories
